The values that follow come from the OligoGym collection.
Further: reference of the scale not given here.

In one experiment the target is TRPC4. In words: pooled miR-30 sensor sort-seq; sequence = guide strand. The settings on record: shRNA.
In turn, TATTTCTCTCAAGTGGTCCTGC yielded a sensor-assay potency score (higher = more potent) of 0.27. Still for that read-out and setting: the value for TATGAGACTATTGTCATCTCGG was 0.182; that for TAACACACATTGTTCACTGAGA was -0.436; that for TTGACGAGCAACTTCTTCTGAA was 0.0812.

With TTTGGTATTATAGGAACCGTGT, the sensor-assay potency score (higher = more potent) was -0.294. With TAGATGTTGAGTCTGGAGCGTG, the sensor-assay potency score (higher = more potent) was -0.516.

Take TATACTAGAGTCCTCTTCTTTT: the sensor-assay potency score (higher = more potent) was -1.18. On the same count and under the same terms, for TTCTTTTGCATGTTTCTCCTTT the value was 0.299. On the same count and under the same terms, the value for TTGAGTAGAACAACCAGAGAGA was -0.452. On the same count and under the same terms, the value for TTGAATGGACACACTCTCTTTC was -0.228; that for TATTGTTCCAAAACTTTCTGGC was 0.627. In the case of TTCTCTGGAACTTCTCGTCTGA, the sensor-assay potency score (higher = more potent) was -0.126.

In a further experiment the target is TRPM3. The experiment is described as above. The settings on record: shRNA.
Consider TTTGTCTTTCATATTGACCGAA, for which the sensor-assay potency score (higher = more potent) is -0.0309. As to TTGTCTTCGAAGTTTCACCTCT, the sensor-assay potency score (higher = more potent) stood at 0.148. Regarding TAAAATGCTCTTTCTATCCAGG, the sensor-assay potency score (higher = more potent) is -0.366. Still for that read-out and setting: the value for TTGTCTTTCATATTGACCGAAT was -0.665; that for AATGTCGTCAACCATGTCGTTC was -1.05; that for TTTCTTGAGCTCATCATCGGTT was 0.21.
